Experimental data reported in PubChem BioAssay (EPA / NIEHS).
The source made the active and inactive calls. The calls were made as follows: active = hit-call score of the fitted dose curve at least 0.9, where 1 is the maximum; inactive = score below 0.9.

Assay: ATG_M_32_CIS: Attagene CIS-FACTORIAL HepG2 Assay for M32 Transcription Factor (Internal Marker) (AID 2282949);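 also: background control marker of the multiplexed CIS panel rather than a real target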
Conditions: HepG2 Attagene cis-factorial M32 reporter, mRNA; actives raise or lower the signal
Procedure: ATG_CIS is a cell-based, multiplexed-readout assay that uses HepG2, a human liver cell line, with measurements taken at 24 hours after chemical dosing in a 24-well plate.ATG_M_32_CIS is one of 52 assay component(s) measured or calculated from the ATG_CIS assay. It is designed to make measurements of mRNA induction, a form of inducible reporter, as detected with fluorescence intensity signals by Reverse transcription polymerase chain reaction (RT-PCR) and Capillary electrophoresis technology.Data from the assay component ATG_M_32_CIS was analyzed into 1 assay endpoint. This assay endpoint, ATG_M_32_CIS, was analyzed with bidirectional fitting relative to DMSO as the negative control and baseline of activity. Using a type of inducible reporter, measures of mRNA for gain or loss-of-signal activity can be used to understand the background control at the transcription factor-level as they relate to the gene . Furthermore, this assay endpoint can be referred to as a secondary readout, because this assay has produced multiple assay endpoints where this one serves a background control function. To generalize the intended target to other relatable targets, this assay endpoint is annotated to the background measurement intended target family, where the subfamily is internal marker.
Human liver HepG2 cells are transiently transfected with multiple reporter transcription units (MRTUs) in 6-well plates using FuGene 6 reagent (Roche; 3 ml FuGene/1 mg DNA). The MRTU constructs are regulated by a cis-regulating element (promoter). […] A major difference between the CIS and TRANS system is that in CIS activities of endogenous TFs are measured, whereas the TRANS assay evaluates changes in activities of exogenous, chimeric NR-Gal4 proteins. […] At the end of 24 hour incubation, total RNA was isolated using TriZol reagent (Invitrogen). The isolated RNA is then reverse-transcribed using oligo(dT) primer and Mo-MLV reverse transcriptase (Invitrogen) with DNAse I (Ambion) treatment for 30 min. The one-tenth of the produced cDNA was amplified by PCR using Taq DNA polymerase (Invitrogen) and two reporter sequence-specific primers. The PCR products were fluorescently labeled by primer extension with 6-arboxyfluorescein (6-FAM) 5'-labeled reporter sequence-specific primer (2 min at 95 C, 20 s at 68 C and 10 min at 72 C) and these products were digested with 5U of HpaI (New England Biolabs) for 2h at 37 C. The fragments were purified using Qiaquick PCR columns (Qiagen), analyzed on an ABI 3130xL genetic analyzer (Applied Biosystems) with peak positions identified by using a set of X-rhodamine (ROX)-labeled MapMarker1000 molecular weight standards (BioVentures). The raw capillary electrophoresis data was processed using Attagraph software (Attagene).

| SMILES | outcome |
| --- | --- |
| CC1(C)CC(=O)CC(C)(C)N1[O] | inactive |
| N#CCCCCC#N | inactive |
| CCOP(O)OCC | inactive |
| CC(=O)C=Cc1ccccc1 | inactive |
| Nc1ccccc1 | inactive |
| CCCOC(=O)c1ccccc1C(=O)OCCC | inactive |
| ClCCCCCCCl | inactive |
| NNc1ccccc1 | inactive |
| CC(Cc1ccc(C(C)(C)C)cc1)CN1C[C@@H](C)O[C@@H](C)C1 (stereo not given in full) | inactive |
| O=[N+]([O-])O | inactive |
| C=Cc1cccc(CCl)c1 | inactive |
| C[N+](=O)[O-] | inactive |
| N#CCCCl | inactive |
| C=C(Cl)Cl | inactive |
| O=C(CCN1CC1)OCC(CO)(COC(=O)CCN1CC1)COC(=O)CCN1CC1 | inactive |
| N#Cc1cccc(C#N)c1 | inactive |
| O=C(O)COc1ccccc1 | inactive |
| Oc1ccc(Cl)cc1 | inactive |
| CCCC=NO | inactive |
| O=CNC(N1CCN(C(NC=O)C(Cl)(Cl)Cl)CC1)C(Cl)(Cl)Cl (stereo not given) | inactive |

| SMILES | outcome |
| --- | --- |
| CCCCCCCCCCCC#N | inactive |
| Cl/C=C\CCl | inactive |
| O=[N+]([O-])C=Cc1ccccc1 | inactive |
| COc1ncc(F)c2nc(S(=O)(=O)Nc3c(F)cccc3F)nn12 | inactive |
| CC1CCC(=O)O1 (stereo not given) | inactive |
| O=S(=O)(O)O | inactive |
| CC(C)(O)C#N | inactive |
| CCCCNP(N)(N)=S | inactive |
| CC(C)C(=O)Cl | inactive |
| C[N+](C)(C)CC(=O)O | inactive |
| Cc1ccc(N(SC(F)(Cl)Cl)S(=O)(=O)N(C)C)cc1 | inactive |
| c1ccc(P(c2ccccc2)c2ccccc2)cc1 | inactive |
| C#CC1(O)CCCCC1 | inactive |
| c1ccc(Nc2ccc3ccccc3c2)cc1 | inactive |
| CC(=O)/C=C/c1ccccc1 | inactive |
| [CH3][Sn]([Cl])([Cl])[Cl] | inactive |
| CCc1cc(C)cc(CC)c1-c1c(OC(=O)C(C)(C)C)n2n(c1=O)CCOCC2 | inactive |
| CNC(=O)Oc1cc(C)c(SC)c(C)c1 | inactive |
| [Cl-].[Cl-].[Cl-].[Yb+3] | inactive |
| CCC(=O)c1ccc(Cl)cc1 | inactive |
